# Screen size: about 300,000 compounds; about 37,000 (12%) were called active. Cut-off read from the data, not from the text of the source: active = max response mostly above about 13% (no sharp cut-off); inactive = mostly below about 14%. This excerpt belongs to a sample that is enriched for actives.
# Test: Cycloheximide Counterscreen for Small Molecule Inhibitors of Shiga Toxin; note: read at 38.3 µM for the half of the compounds with a filed dose; 0% is about no effect
# Settings: cell reporter, cycloheximide protein synthesis inhibition counterscreen; active compounds read high
row,Compound,max response
1,Cc1c(C(=O)NCC(c2ccco2)N2CCCC2)oc2ccc(Cl)cc12 (stereo unspecified),37.1% (active)
2,CC(=O)N1CC(C)c2scc(C)[n+]2-c2ccccc21 (stereo unspecified),-4.21% (inactive)
3,CC1(C(=O)NNC(=S)NCC2CCCO2)CC1(Cl)Cl (stereo unspecified),-4.02% (inactive)
4,O=c1c2ccccc2nnn1CSc1nnnn1-c1ccccc1,67.5% (active)
5,COc1ccc(/C=C/C(=O)c2ccc(NS(=O)(=O)c3ccc(C)cc3)cc2)cc1O,-1.98% (inactive)
6,CCCc1nc(-c2cc3cc(C)ccc3[nH]c2=O)no1,2.4% (inactive)
7,N#Cc1nc(Cc2ccccc2)oc1NCCc1ccccc1,39.2% (active)
8,CSc1ccccc1-c1nnc(-c2ccc(Cl)cc2)o1,29% (active)
9,O=C(Cn1cc(C(F)(F)F)ccc1=O)N/N=C/c1ccc(Cl)cc1Cl,-2% (inactive)
10,O=C(/C=C/c1ccc([N+](=O)[O-])cc1)NCCSCc1ccco1,9.78% (inactive)
11,O=C(OCC(=O)c1cccs1)c1ccc([N+](=O)[O-])o1,3% (inactive)
12,O=C(NC(=S)NC1CCS(=O)(=O)C1)c1cccc([N+](=O)[O-])c1 (stereo unspecified),-1.9% (inactive)
13,CC(=O)OC(C(=O)NCCc1ccccc1)c1cccnc1 (stereo unspecified),-0.715% (inactive)
14,COc1ccc(-c2nc(N)ncc2-c2ccc(Cl)cc2)c(O)c1,-1.99% (inactive)
15,O=C(CSc1n[nH]c(-c2cccnc2)n1)Nc1ccc(Cl)cc1,1.65% (inactive)
16,Brc1ccc2nc(N3CCCC3)sc2c1,38.8% (active)
17,CN(C)c1ccc(CNC(=O)CN2C(=O)COc3ccc(S(=O)(=O)N4CCCC4)cc32)cc1,9.54% (inactive)
18,COc1ccc(-n2ncc3c2CC(C)(C)CC3NC(=O)CCc2c(C)nn(C)c2C)cc1 (stereo unspecified),0.573% (inactive)
19,C/C(CC(=O)NC(C)(C)C)=N\NC(=O)c1ccco1,40.4% (active)
20,COc1ccc(-c2cc(C(=O)NCCCN3CCOCC3)no2)cc1,2.58% (inactive)
21,CC1(C)NC(=O)N(CCCCSc2ccc(Cl)cc2)C1=O,6.3% (inactive)

row,Compound,max response
1,CCOC(=O)c1ccc(NC(=S)N2CCN(c3ccccn3)CC2)cc1,-2.76% (inactive)
2,COc1ccc(-c2ccnc(SCC(=O)N3CCOCC3)n2)cc1,2.08% (inactive)
3,O=C1C2C3C=CC(C4CC34)C2C(=O)N1c1nccs1 (stereo unspecified),-4.99% (inactive)
4,Cc1ccc(Nc2nnc(SCc3ccccc3)s2)cc1,24.5% (active)
5,COc1ccccc1N(CC(=O)NC1CCCC1)C(=O)C1(C)CC(=O)N=C2C=CC(C)=CN21 (stereo unspecified),-3.56% (inactive)
6,Cc1cc(=O)oc2c(C)c(OCC(=O)NCCN3CCOCC3)ccc12,7.13% (inactive)
7,O=C(c1cccc(F)c1)N1CCN(c2ccc([N+](=O)[O-])c3cccnc23)CC1,-5.99% (inactive)
8,CCSc1ncc(Cl)c(C(=O)Nc2cc(C)ccc2C)n1,-0.976% (inactive)
9,N#Cc1ccc(CSc2ncccn2)cc1,19.6% (active)
10,c1ccc(-c2ccc3c(c2)NC(C2Nc4cc(-c5ccccc5)ccc4O2)O3)cc1 (stereo unspecified),-0.428% (inactive)
11,Cc1cccc(OCc2ccc(C(=O)Nc3ccc(F)cc3)cc2)c1,-3.2% (inactive)
12,Cc1ccccc1CN1CCN(C(=O)c2cccc(F)c2)CC1,-3.46% (inactive)
13,CCOc1ccc(/C=N\NC(=O)c2c(C)nc3cc(C)ccn23)cc1,0.972% (inactive)
14,Nc1cc(N2CCCCCC2)c2nonc2c1[N+](=O)[O-],-1.67% (inactive)
15,CC1CCN(CCCn2c(SCC(=O)NC3CCCC3)nc3ccccc3c2=O)CC1,-1.13% (inactive)
16,O=C(Nc1nonc1-c1ccc(Cl)cc1)c1ccco1,7.55% (inactive)
17,CCc1nnc(NC(=O)CSCc2cc(=O)n3cc(C)sc3n2)s1,1.44% (inactive)
18,COc1cc(/C=N/Nc2ccc(C)cc2)cc(Br)c1O,7.52% (inactive)
19,CN(Cc1ccco1)S(=O)(=O)c1nnc(NC(=O)c2ccccc2)s1,26% (inactive)
20,COc1ccc(C)cc1NC(=O)CN(C)S(=O)(=O)c1ccc2c(c1)n(C)c(=O)c(=O)n2C,0.886% (inactive)
21,O=C(NC(=O)c1ccccc1)Nc1ccccc1O,38.7% (active)

row,Compound,max response
1,COc1ccc(CC(=O)Nc2ccc3c(c2)CCC3)cc1S(=O)(=O)N1CCOCC1,1.02% (inactive)
2,Cn1c(CNC(=O)C(C)(C)C)nc2ccccc21,-0.534% (inactive)
3,Cc1cc(/C=C2/SC(=O)N(CC(=O)N3CCCC3)C2=O)c(C)n1C,-2.09% (inactive)
4,Cc1ccc(C(=O)NCCN2CCOCC2)cc1C,0.531% (inactive)
5,CC(=O)N1CCC(C(=O)OCc2ccc(Cl)cc2)(c2ccccc2)CC1,1.9% (inactive)
6,C=CCNc1nc(N)c(C(=C(C#N)C#N)c2ccccc2)s1,1.38% (inactive)
7,O=C(N/N=C/c1ccc([N+](=O)[O-])cc1)C(=O)N1CCCC1,-0.79% (inactive)
8,CN(C)S(=O)(=O)Oc1ccccc1C(=O)Nc1ccccc1Cl,-4.26% (inactive)
9,NC(=O)Cn1cc(/C=N\NS(=O)(=O)c2ccccc2)c2ccccc21,-1.04% (inactive)
10,COc1ccccc1N(CC(=O)N/N=C(\C)c1ccccc1O)S(=O)(=O)c1ccc(C)cc1,-1.67% (inactive)
11,CC1(C)NC(=O)N(CC(=O)Nc2cc(C(F)(F)F)cc(C(F)(F)F)c2)C1=O,-1.59% (inactive)
12,N#CC(C#N)=Cc1cc(O)c(O)c([N+](=O)[O-])c1,37% (active)
13,Cc1nc2ccc(C(=O)N3CCSCC3)cc2s1,11.3% (active)
14,Cc1ccccc1C(=O)Nc1ccc(N2CCCCCC2)cc1,19% (active)
15,CC(=O)c1cccc(NC(=O)C2COc3ccccc3O2)c1 (stereo unspecified),23.2% (active)
16,COc1cccc(CNS(=O)(=O)c2ccc3c(c2)CC(C)N3C(=O)C2CCC2)c1 (stereo unspecified),8.91% (inactive)
17,CCCOc1ccc(NC(=O)C2CCCNC2=O)cc1 (stereo unspecified),16.5% (inactive)
18,CC1(c2ccc(Cl)cc2)NC(=O)N(CC(=O)c2ccc3c(c2)OCO3)C1=O (stereo unspecified),14.2% (inactive)
19,CCCCn1c(SCC(=O)N2CCOCC2)nc2c1c(=O)n(C)c(=O)n2C,-6.86% (inactive)

# Source: PubChem BioAssay AID2314 (National Center for Advancing Translational Sciences (NCATS), 2010)
